RecA intein inh = inhibitors of M. tuberculosis RecA intein splicing | P9WHJ3 | cell-free RecA intein splicing, fluorescence | inhibition, % (concentration not given with the values) | 290,000 tested, 0.75% active; in the data active means inhibition above about 30%; inconclusive means no clear call, values can overlap the other calls
Target sequence (P9WHJ3 whole entry, looked up): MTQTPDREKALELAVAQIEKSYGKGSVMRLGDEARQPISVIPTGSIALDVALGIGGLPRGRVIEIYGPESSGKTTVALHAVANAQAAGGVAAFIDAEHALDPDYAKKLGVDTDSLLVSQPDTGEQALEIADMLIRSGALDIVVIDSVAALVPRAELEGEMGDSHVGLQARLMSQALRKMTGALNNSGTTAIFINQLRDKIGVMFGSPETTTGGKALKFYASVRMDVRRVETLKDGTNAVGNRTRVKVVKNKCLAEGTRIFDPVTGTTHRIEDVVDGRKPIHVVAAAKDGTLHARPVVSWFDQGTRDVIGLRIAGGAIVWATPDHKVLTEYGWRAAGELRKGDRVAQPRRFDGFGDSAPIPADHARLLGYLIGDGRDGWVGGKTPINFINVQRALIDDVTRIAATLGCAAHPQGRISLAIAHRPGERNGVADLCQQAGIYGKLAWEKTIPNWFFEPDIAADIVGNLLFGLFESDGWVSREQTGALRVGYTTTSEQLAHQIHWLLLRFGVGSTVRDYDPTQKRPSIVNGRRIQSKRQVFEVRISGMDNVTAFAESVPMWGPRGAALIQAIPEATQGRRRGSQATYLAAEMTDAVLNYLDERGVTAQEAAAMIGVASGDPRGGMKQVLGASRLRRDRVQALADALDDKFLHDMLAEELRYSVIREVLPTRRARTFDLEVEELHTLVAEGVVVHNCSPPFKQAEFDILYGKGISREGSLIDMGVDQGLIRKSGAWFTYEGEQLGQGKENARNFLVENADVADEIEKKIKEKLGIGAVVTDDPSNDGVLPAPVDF
RmlCD inh 1536 = blocks M. tuberculosis RmlC and RmlD coupled enzymes. 160,000 tested, 0.03% active. RmlC+RmlD coupled enzyme assay, percent inhibition; primary screen in compound mixtures. AID 1533. inhibition, % at 3.6 µM; in the data active means inhibition mostly above about 34%, no sharp cut-off; inconclusive means no clear call, values can overlap the other calls; inactive means mostly below about 22%
GFP chromophore = counter-screen GFP chromophore formation inhibition; shares compounds with RecA intein inh; cell-free GFP chromophore formation, fluorescence; EC50, µM; 2,100 tested, 83% active; AID 434968; call rule not given here
Each line names hits and unclear results; the compound was inactive in the other large screens (follow-up assays come after a bar, where shown). A selection: hits, their analogues and other compounds. The true share with any hit is near 0.77%.

O=C(Sc1nnc(-c2ccccc2)o1)N1c2ccccc2Sc2ccccc21	RecA intein inh 57 (no result: RmlCD inh 1536) | GFP chromophore 0.92
Cc1cc(OC(=O)N(C)C)nc2c1c(C)nn2C	none
COc1cc2c(cc1O)CC1c3c(cc(O)c(OC)c3-2)CCN1C (stereo not given)	none
c1ccc2nc3ccccc3nc2c1	none
CC1=NNC(=O)C1C(c1ccc(Cl)cc1)C(C#N)C#N (stereo not given)	RecA intein inh 85 | GFP chromophore 11
COc1cc(-c2nnc(SCC(=O)N3c4ccccc4Sc4ccccc43)o2)cc(OC)c1OC	none (no result: RmlCD inh 1536)
Cc1ccc2[nH]c3nc(SCC#N)nnc3c2c1	none (no result: RmlCD inh 1536)
O=C(Nc1c(C(=O)O)[nH]c2ccccc12)c1cccc(C(F)(F)F)c1	none
CCOC(=O)N1CCN(C(=O)CNC(=O)c2nn(-c3ccc(OC)c(OC)c3)c(=O)c3ccccc23)CC1	none (no result: RmlCD inh 1536)
Oc1ccc(N=Cc2ccc(OCc3ccccc3)cc2)cc1	RecA intein inh 46 | GFP chromophore inactive
CN(C)CCN1C(=O)C(=O)/C(=C(/O)c2ccc(S(=O)(=O)N3CCOCC3)cc2)C1c1ccc(Br)cc1 (stereo not given)	none (no result: RmlCD inh 1536)
CC(C)CC1C(C#N)=C(N)Oc2n[nH]c(-c3ccccc3)c21 (stereo not given)	RecA intein inh 82 (no result: RmlCD inh 1536) | GFP chromophore 13
COC(=O)C1=NN(C(C)=O)C2(CC(=O)N(c3cc(C)cc(C)c3)C2=O)C1 (stereo not given)	RecA intein inh 30 (no result: RmlCD inh 1536) | GFP chromophore inactive
O=[N+]([O-])c1ccc(S(=O)(=O)NCC(c2cccnc2)N2CCOCC2)cc1 (stereo not given)	none
O=C(NCC1CCCO1)C(c1cccs1)N(Cc1ccccc1)C(=O)c1ccc(-c2ccccc2)[nH]1 (stereo not given)	none (no result: RmlCD inh 1536)
O=C(NCC1(c2ccccc2)CCCC1)C1(c2ccccc2)CCCC1	RecA intein inh 30 (no result: RmlCD inh 1536) | GFP chromophore inactive
CC(=O)N1CCn2c3c(c4cc(C)ccc42)CCCC31 (stereo not given)	none
FC(F)(F)c1ccc(C2[C@H]3CN(Cc4ccc(-c5ccccc5)cc4)[C@H](c4ccccc4)C34CC2(c2cccnc2)C4)cc1 (stereo not given in full)	none (no result: RmlCD inh 1536)
CCOC(=O)C1CCC2(CC1)C(C#N)=C(N)Oc1n[nH]c(C)c12 (stereo not given)	RecA intein inh 79 (no result: RmlCD inh 1536) | GFP chromophore inactive
Cc1c(-c2cccc(Cl)c2)nc2ccccc2c1C(=O)OCC(=O)Nc1ccc2c(c1)OCO2	none
COC(=O)CNC(=O)C1CCCN1C(=O)CNC(=O)OCc1ccccc1 (stereo not given)	none (no result: RmlCD inh 1536)
COc1ccc2c(CC(=O)OCC(=O)Nc3sc4c(c3C#N)CCC(C)C4)coc2c1 (stereo not given)	none (no result: RmlCD inh 1536)
CCCCn1c(N)c(N(CCC(C)C)C(=O)C(C)N2C(=O)c3ccccc3C2=O)c(=O)[nH]c1=O (stereo not given)	none (no result: RmlCD inh 1536)
CC(C)c1[nH]nc2c1C1(CCN(Cc3ccccc3)CC1)C(C#N)=C(N)O2	RecA intein inh 68 | GFP chromophore 21
CC1Nc2ncnc(N3CCN(c4ccccc4)CC3)c2N(Cc2ccc(Cl)cc2)C1=O (stereo not given)	none (no result: RmlCD inh 1536)
COC(=O)N1C(=O)[C@](c2ccccc2)(C(C)C)N1C(=O)OC	none (no result: RmlCD inh 1536)
Cc1nc2cc(C)c(C)cc2s1	none (no result: RmlCD inh 1536)
COC(=O)c1cc([N+](=O)[O-])c(-n2ccnc2)c([N+](=O)[O-])c1	RecA intein inh 71 | GFP chromophore 11
Cc1[nH]n(-c2ncc(-c3ccccc3)s2)c(=O)c1C(c1ccc(Cl)cc1)C(C#N)C#N (stereo not given)	none
COC(=O)c1cccc(-c2ccc(C(c3c(C)[nH][nH]c3=O)c3c(C)[nH][nH]c3=O)o2)c1	RecA intein inh 100 | GFP chromophore 0.54
Cc1sc(NC(=O)C2=COCCO2)nc1-c1ccc(Br)cc1	none (no result: RmlCD inh 1536)
CCc1nc(N2CCN(C(=O)CCl)CC2)c2c3c(sc2n1)CC(C)CC3 (stereo not given)	RecA intein inh 87 (no result: RmlCD inh 1536) | GFP chromophore 2.6
CCOc1c2ccc(C(=O)NCc3ccc(C)cc3)cc2nn1CC	none (no result: RmlCD inh 1536)
CC(NC(c1ccccc1)c1ccccc1)C(=O)N1CCCc2ccccc21 (stereo not given)	none
CC(=O)N(Cc1c(C)nn(-c2ccccc2)c1Cl)c1ccc(Cl)cc1	none
CC(C)CC1C(C#N)=C(N)OC2=C1C(=O)CC(c1ccccc1)C2 (stereo not given)	none (no result: RmlCD inh 1536)
Nn1c(Cc2cccc3ccccc23)nnc1SCc1c(Cl)cccc1Cl	none (no result: RmlCD inh 1536)
C[n+]1c2ccccc2nc2ccc(NCCO)cc21	RecA intein inh 64 (no result: RmlCD inh 1536) | GFP chromophore 12
Cc1ccc(C(C[N+](=O)[O-])c2c(C)[nH]n(-c3ccccc3)c2=O)cc1 (stereo not given)	RecA intein inh 93 | GFP chromophore 7.3
COC(=O)c1ccccc1NC(=O)c1ccc(-c2ccccc2F)o1	none (no result: RmlCD inh 1536)
Cc1ccc(S(=O)(=O)N2CCC(=O)N(C(COCc3cccc(Cl)c3)C(C)C)CC2)cc1 (stereo not given)	none (no result: RmlCD inh 1536)
N#CC1=C(N)N2C(=C(C#N)C13CCN(Cc1ccccc1)CC3)Nc1ccccc12	none (no result: RmlCD inh 1536)
CC12CCC(C(=O)NNC(=O)c3ccc(F)cc3)(OC1=O)C2(C)C (stereo not given)	none (no result: RmlCD inh 1536)
N#CC(c1ccccc1)C1CCN(Cc2ccccc2)CC1 (stereo not given)	none (no result: RmlCD inh 1536)
NC(=O)[C@H](Cc1cc2ccccc2s1)NC(=O)[C@@H]1CC2(CC(c3cccc(NC(=O)[C@@H]4CCC(=O)N4)c3)=NO2)CN1C(=O)/C=C/Sc1ccccc1 (stereo not given in full)	none (no result: RmlCD inh 1536)
CC(C)S(=O)(=O)C1=NSC2=NC(=O)/C(=C\c3ccc(OC(=O)c4ccco4)cc3)C(=N)N21	RecA intein inh 34 (no result: RmlCD inh 1536) | GFP chromophore inactive
Cc1ccc(NC(=O)CSc2ncnc3ccccc23)cc1S(=O)(=O)N1CCCCCC1	RecA intein inh 31 | GFP chromophore inactive
COc1ccc(C(=O)C2C(c3ccc(-c4ccccc4[N+](=O)[O-])o3)NC(=O)NC2(O)C(F)(F)F)cc1 (stereo not given)	RecA intein inh 64 | GFP chromophore 32
O=C1NC(=O)/C(=C/c2cc3c(cc2Br)OCO3)S1	none (no result: RmlCD inh 1536)
COc1cc(/C=N\NC(=O)c2ccccc2F)ccc1Oc1ccc([N+](=O)[O-])cn1	RecA intein inh 34 | GFP chromophore inactive
Cc1[nH][nH]c(=O)c1C(c1cc(Br)ccc1O)c1c(C)[nH][nH]c1=O	RecA intein inh 97 (no result: RmlCD inh 1536) | GFP chromophore 0.53
CCOC(=O)C1CCCCC12C(C#N)=C(N)Oc1n[nH]c(C)c12 (stereo not given)	none
O=C1CC(=O)N(c2cccc(F)c2)N1	none
Cc1ccc(C)c(N2CCN(C(c3ccncc3)c3nnnn3Cc3ccccc3)CC2)c1 (stereo not given)	none (no result: RmlCD inh 1536)
COC(=O)c1ccccc1-c1ccc(C(c2c(C)[nH][nH]c2=O)c2c(C)[nH][nH]c2=O)o1	RecA intein inh 95 | GFP chromophore 0.45
O=C(Nc1ncc([N+](=O)[O-])s1)c1ccco1	RecA intein inh 31 (no result: RmlCD inh 1536) | GFP chromophore 21
Cc1nn(-c2ccccc2)c(Cl)c1CN(C(=O)CCl)c1cccc2ccccc12	RecA intein inh 67 (no result: RmlCD inh 1536) | GFP chromophore 6.3
C/C(=N\NC(=O)CN(c1ccccc1Br)S(C)(=O)=O)c1cccs1	none
CCCCn1c(-c2cccs2)nc2nc3ccccc3nc21	none (no result: RmlCD inh 1536)
CCOC(=O)c1nn(-c2ccc(F)cc2)c(=O)c2c(N)scc12	none
O=C(COC(=O)CNS(=O)(=O)/C=C/c1ccccc1)Nc1cc(S(=O)(=O)N2CCCCC2)ccc1Cl	none
CC(C)(C)c1cc(C(=S)N2CCN(CCO)CC2)cc(C(C)(C)C)c1O	none
O=C(Oc1ccccc1-c1csnn1)c1cccs1	none
CC(C)(C)NC(=O)C(c1cccs1)N(CC1CCCO1)C(=O)c1ccc(-c2ccccc2)[nH]1 (stereo not given)	RecA intein inh 33 | GFP chromophore inactive
C/C(=C\c1ccco1)C1C(C#N)=C(N)Oc2n[nH]c(-c3ccccc3)c21 (stereo not given)	RecA intein inh 77 (no result: RmlCD inh 1536) | GFP chromophore 18
O=C(Nc1ccc(N2CCOCC2)cc1)Nc1ccc2nsnc2c1	RecA intein inh 54 | GFP chromophore inactive
O=C(/C=C/c1ccc(F)cc1)NC(=S)N1CCCCC1c1cccnc1 (stereo not given)	RmlCD inh 1536 inconclusive
